“And” between values parts separate entries of the source, which are not always exact repeats. Identical values can stand only once. Results filed as inconclusive are left out. Entries that show only a call come without a potency. The source made the active and inactive calls. Unless noted, the call rests on the fitted dose curve.
Test: qHTS assay for small molecules that induce genotoxicity in human embryonic kidney cells expressing luciferase-tagged ATAD5 (AID 651632; active means well fitted activation curve with a large enough effect in the repeat runs; further: nearly all actives have a fitted effect of over 15% in size)
Conditions: HEK293T ATAD5-luciferase induction, 16 h; series mostly up to 83.3 µM
In short: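 DMSO vehicle served as the control. HEK293T reporter cells, 16 hr at 37C, then 30 min Amplite at room temperature; ATAD5 induction is measured as luciferase activity.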
With `CCc1ccccc1N` the Potency was “inactive”.
With `Cc1cccc(C)c1NC1=NCCCS1` the Potency was “inactive”.
With `CCCCCBr` the Potency was “inactive”.
For `CC(C)[C@@H](C(=O)O[C@@H](C#N)c1cccc(Oc2ccccc2)c1)c1ccc(Cl)cc1`, the Potency was “inactive”.
For `O=C(O)C(O)C(O)C(=O)O` (centres undefined), the Potency was “inactive”.
In the case of `CCC1(CCC(C)C)C(=O)NC(=O)NC1=O`, the Potency is reported as “inactive”.
For `CN1CC[C@]23c4c5ccc(O)c4O[C@H]2[C@@H](O)C=C[C@H]3[C@H]1C5`, the Potency was “inactive”.
In the case of `NP(N)(=O)NC(=O)c1ccc(F)cc1`, the Potency is reported as “inactive”.
In the case of `C[Si](Cn1cncn1)(c1ccc(F)cc1)c1ccc(F)cc1`, the Potency is reported as “inactive”.
With `NNCCO` the Potency was “inactive”.
In the case of `C[C@]12C=CC3=C4CCC(=O)C=C4CC[C@H]3[C@@H]1CC[C@@H]2O`, the Potency is reported as “inactive”.
With `Nc1c(Br)cc(Br)c2c1C(=O)c1ccccc1C2=O` the Potency was “inactive”.
With `c1ccc2sc(SNC3CCCCC3)nc2c1` the Potency was “inactive”.
With `NCCc1cc(O)c(O)cc1O` the Potency was “inactive”.

Test: qHTS assay for small molecule agonists of the p53 signaling pathway - cell viability (AID 651633); further: nearly all actives have a fitted effect of over 30% in size; further: potency means the concentration at half of the fitted maximal effect
Conditions: p53RE-bla HCT-116 viability, ATP luminescence, 16 h; series mostly up to 83.3 µM
In short: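 p53RE-bla cells were treated with compound for 16 hours at 37 C. Cytotoxicity was then measured as CellTiter-Glo luminescence after 30 min at room temperature.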
In the case of `C[CH2][Hg][S]c1ccccc1C(=O)O`, the Potency is reported as 3.35 µM (active) and 2.43 µM (active).
In the case of `CC1(C)[C@H](C(=O)O[C@H](C#N)c2cccc(Oc3ccccc3)c2)[C@@H]1C=C(Br)Br`, the Potency is reported as “inactive”.
In the case of `CN1C(=O)CN=C(c2ccccc2)c2cc([N+](=O)[O-])ccc21`, the Potency is reported as “inactive”.
For `C=CCN1C[C@H](C)N([C@H](c2ccc(C(=O)N(CC)CC)cc2)c2cccc(OC)c2)C[C@H]1C`, the Potency was “inactive”.
In the case of `O=CC=O`, the Potency is reported as “inactive”.
With `C=C(C)C(=O)OCCCCOC(=O)C(=C)C` the Potency was “inactive”.
With `Nc1ccccc1C(=O)OCCc1ccccc1` the Potency was “inactive”.
In the case of `Cc1ncc(C[n+]2csc(CCO)c2C)c(N)n1`, the Potency is reported as “inactive”.
For `Nc1ccc2c(c1)Cc1ccccc1-2`, the Potency was “inactive”.
In the case of `CN(C)c1ccc(N=O)cc1`, the Potency is reported as 21.8 µM (active).
With `CC(=O)NNc1ccccc1` the Potency was “inactive”.
With `Clc1ccccc1` the Potency was “inactive”.
In the case of `CCOP(=S)(OCC)Oc1ccc(S(C)=O)cc1` (centres undefined), the Potency is reported as “inactive”.
In the case of `O=C(O)CCCOc1ccc(Cl)cc1Cl`, the Potency is reported as “inactive”.
In the case of `CC(C)c1ccc(NC(=O)N(C)C)cc1`, the Potency is reported as “inactive”.
For `CC(=O)OC(c1ccccc1)C(Cl)(Cl)Cl` (centres undefined), the Potency was “inactive”.
For `O=[N+]([O-])c1cc(Cl)c(Cl)cc1Cl`, the Potency was “inactive”.

Test: qHTS assay for small molecules that induce genotoxicity in human embryonic kidney cells expressing luciferase-tagged ATAD5 - cell viability (AID 651634); further: nearly all actives have a fitted effect of over 25% in size; further: potency means the concentration at half of the fitted maximal effect
Conditions: HEK293T ATAD5-luc cells viability, CellTiter-Fluor, 15.5 h; series mostly up to 83.3 µM
In short: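 Here HEK293T cells with the ATAD5 luciferase reporter are incubated with test compounds for 15.5 hr, and cytotoxicity is then gauged by measuring protease activity in live cells using fluorescence.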
In the case of `CCc1ccccc1N`, the Potency is reported as “inactive”.
With `Cc1cccc(C)c1NC1=NCCCS1` the Potency was “inactive”.
With `C[CH2][Hg][S]c1ccccc1C(=O)O` the Potency was 11.9 µM (active) and 27.3 µM (active).
In the case of `CC1(C)[C@H](C(=O)O[C@H](C#N)c2cccc(Oc3ccccc3)c2)[C@@H]1C=C(Br)Br`, the Potency is reported as “inactive”.
With `[Cl-].[Cl-].[Hg+2]` the Potency was 5.31 µM (active) and 30.5 µM (active) and 61.1 µM (active).
For `C=CCN1C[C@H](C)N([C@H](c2ccc(C(=O)N(CC)CC)cc2)c2cccc(OC)c2)C[C@H]1C`, the Potency was “inactive”.
In the case of `COc1ccc(C(=O)c2c(C)n(CCN3CCOCC3)c3ccccc23)cc1`, the Potency is reported as “inactive”.
In the case of `O=CC=O`, the Potency is reported as “inactive”.
With `C=C(C)C(=O)OCCCCOC(=O)C(=C)C` the Potency was “inactive”.
With `CCCCCBr` the Potency was “inactive”.
In the case of `CC(C)[C@@H](C(=O)O[C@@H](C#N)c1cccc(Oc2ccccc2)c1)c1ccc(Cl)cc1`, the Potency is reported as “inactive”.
With `Nc1ccccc1C(=O)OCCc1ccccc1` the Potency was “inactive”.
In the case of `O=C(O)C(O)C(O)C(=O)O` (centres undefined), the Potency is reported as “inactive”.
With `COP(=O)(OC)OC(Br)C(Cl)(Cl)Br` (centres undefined) the Potency was “inactive”.
For `Cc1ncc(C[n+]2csc(CCO)c2C)c(N)n1`, the Potency was “inactive”.
For `Nc1ccc2c(c1)Cc1ccccc1-2`, the Potency was “inactive”.
With `CCC(C)(C)O` the Potency was “inactive”.
For `CN1CC[C@]23c4c5ccc(O)c4O[C@H]2[C@@H](O)C=C[C@H]3[C@H]1C5`, the Potency was “inactive”.
For `NP(N)(=O)NC(=O)c1ccc(F)cc1`, the Potency was “inactive”.
With `CN(C)c1ccc(N=O)cc1` the Potency was 61.3 µM (active) and 54.5 µM (active).
With `C[Si](Cn1cncn1)(c1ccc(F)cc1)c1ccc(F)cc1` the Potency was “inactive”.
In the case of `O=C1NC(=O)C(=O)C(=O)N1`, the Potency is reported as “inactive”.
For `CC(=O)NNc1ccccc1`, the Potency was 10.8 µM (active).
In the case of `Clc1ccccc1`, the Potency is reported as “inactive”.
In the case of `NNCCO`, the Potency is reported as “inactive”.
With `O=C(NC(=O)c1cc(F)c(F)cc1Cl)Nc1cc(F)ccc1N1CCC(C(=O)O)CC1` the Potency was “inactive”.
In the case of `C[C@]12C=CC3=C4CCC(=O)C=C4CC[C@H]3[C@@H]1CC[C@@H]2O`, the Potency is reported as “inactive”.
With `Nc1c(Br)cc(Br)c2c1C(=O)c1ccccc1C2=O` the Potency was “inactive”.
For `CC(C)c1ccc(NC(=O)N(C)C)cc1`, the Potency was “inactive”.
In the case of `CC(=O)OC(c1ccccc1)C(Cl)(Cl)Cl` (centres undefined), the Potency is reported as “inactive”.
With `c1ccc2sc(SNC3CCCCC3)nc2c1` the Potency was “inactive”.
With `NCCc1cc(O)c(O)cc1O` the Potency was “inactive”.
For `O=[N+]([O-])c1cc(Cl)c(Cl)cc1Cl`, the Potency was “inactive”.

From PubChem BioAssay (Tox21)
